For some assays here: Measured potencies and affinities stand elsewhere. Active and inactive are the calls of the source. No stated cut-off is given here; in the data, active means parasite load remaining mostly below about 12% (no sharp cut-off); inactive means mostly above about 10%. Numbered stars: 1 amine (or outer) side, 2 acyl side, 3 side chain; on linkers, the order of the positions; unused ones are H or OH. Bridge positions count the residues as written; N and C are the ends. Square brackets hold non-standard residues; d marks the D form. Peptide text beside a SMILES is read from it. * marks the point of attachment. ξ: configuration not given here. ΔAla(Z-3-ureido) = NC(=O)N/C=C(\N)C(=O)O; X2 = NC1=NCCC(C(N[*:1])C(=O)[*:2])N1; ξβ3hOrn = NCCCC(N)CC(=O)*; Dap = NC[CH](N)C(=O)O
What was measured:
[1] = polyglutamine-triggered caspase-3 activation inhibitors, cell-based (AID 1583); settings: polyglutamine-induced caspase-3 activation, cell assay; stronger effect = higher value;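 tested at 10 µM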
[2] = suppressors of polyQ aggregation in yeast, 75Q-TubU reporter (AID 1593); settings: Yeast 75Q polyglutamine aggregation reporter
[3] = rescue of polyQ-huntingtin neuronal dysfunction in worms, whole organism, C. elegans mechanosensory neurons, N-terminal huntingtin (AID 1599); settings: touch response, stronger effect = higher value
[4] = inhibitors of mitochondrial cytochrome c release, biochemical, purified mitochondria (AID 1603); settings: stronger effect = lower value;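 further: mouse liver mitochondria challenged with calcium chloride; signal normalized to the plate average as 100%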
[5] = inhibitors of polyQ protein aggregation (AID 1604); settings: polyglutamine-induced protein aggregation inhibition assay; stronger effect = higher value; tested at 2.5 µM
[6] = enhancers of glutamate uptake in motor neurons, MN-1 cell line (AID 1612); settings: MN-1 motor neuron cells, stronger effect = higher value;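 further: tested at 1 µM final; 0% = mean of DMSO vehicle wells on each plate; positive means more glutamate uptake than control and negative means less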
[7] = reducers of polyQ inclusions in PC12 cells, cell-based, NGF-treated PC12, GFPQ80 (AID 1614); settings: PC12 NGF-treated GFP-polyQ80 inclusion reduction;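 further: lower means fewer inclusions and 0 means no inclusions at all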
[8] = suppressors of polyglutamine aggregation in yeast, 75Q-TubH (AID 1616); settings: S. cerevisiae 75Q-TubH polyglutamine aggregation suppression; stronger effect = higher value
[9] = liver-stage malaria parasite growth inhibition, primary screen, cell-based, HepG2, luciferase luminescence, HepG2 viability (AID 624349);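 further: 100% = mean of DMSO negative control wells on the same plate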; settings: P. berghei liver stage in HepG2, luciferase luminescence, concentration not given here; parasite load remaining: stronger effect = lower value; viability: measured here: HepG2 viability without parasites

SMILES | inhibition [1] [%] | score [2] | rescue above control [3] | cytochrome c release ratio [4] | inhibition of aggregation [5] [%] | glutamate uptake change [6] [%] | inclusion score [7] | aggregation suppression score [8] | parasite load remaining [9] | viability [9] [%]
CC(=O)Oc1ccc2c(c1)CCC1C2CCC2(C)C(=O)CCC12 (configuration not stated) | 10.5 | -0.03 | -10.4 | 0.81 | 85.9 | -16 | 2 | 0.169 |  | 
CN[C@@H]1[C@H](O)[C@H](NC)[C@H]2O[C@@]3(O)C(=O)C[C@@H](C)O[C@H]3OC2[C@H]1O (some centres not stated) | 1.15 | 1.13 | -5.98 | 0.86 | 42.9 | 4.38 | 2 | 1.36 |  | 
OCCS | 26.7 | 1.26 | -1.67 | 1.18 | 29.4 | 5.07 | 2 | 1.5 |  | 
COC1=C2C[C@@H](C)C[C@H](OC)[C@H](O)[C@@H](C)/C=C(\C)[C@@H](OC(N)=O)[C@H](OC)/C=C\C=C(/C)C(=O)NC(=CC1=O)C2=O | -5.02 | 2.11 | 0 | 1.13 | -23.4 | 10.3 |  | 1.43 |  | 
OCc1cc2c(cn1)[nH]c1ccccc12 | 15.8 | 0.82 | 10.8 | 0.58 | -1.27 | 17.8 | 2 | 1.28 |  | 
NCCCC(N)CC(=O)NCC1NC(=O)C(CO)NC(=O)C(N)CNC(=O)C(C2CCN=C(N)N2)NC(=O)/C(=C/NC(N)=O)NC1=O (stereo not drawn) (H-[Dap]S[Dap](ξβ3hOrn)[ΔAla(Z-3-ureido)][X2]; lactam 1-C; configuration not given here) | 21.4 | 1.54 | 3.33 | 2.07 | -24.2 | 13.7 | 1 | 0.882 |  | 
CC1(C)O[C@@H]2CC3C4CCC5=CC(=O)CCC5(C)C4(F)C(O)CC3(C)[C@]2(C(=O)CCl)O1 (some centres not stated) | -34.5 | 1.26 | -3.98 | 1.36 | 79.5 | 12.8 | 2 | 1.1 | 190% (inactive) | 88.4
COc1ccc2c(c1OC)C(=O)O[C@H]2[C@@H]1c2ccccc2CCN1C | 69.2 | 1.08 | -8.02 | 0.71 | 72.2 | -0.43 | 2 | 19 |  | 
CC(C)CC1NC(=O)CNC1=O (configuration not stated) | 8.98 | 1.33 | -6.28 | 1.01 | -30.2 | -1.97 | 2 | 0.832 |  | 
NC[C@@H]1O[C@H](OC2[C@@H](O)[C@H](O[C@@H]3[C@H](N)[C@@H](O)C[C@H](N)[C@H]3O[C@H]3O[C@H](CO)[C@@H](O)[C@H](O)[C@H]3N)O[C@@H]2CO)[C@H](N)[C@@H](O)[C@@H]1O (some centres not stated) | 25.1 | 0.88 | -2.53 | 1.33 | 16.8 | 21.4 | 2 | 0.564 |  | 
COc1cccc(C(=O)c2ccccc2O)c1O | -4.26 | 0.2 | 0 | 1.59 | 85.8 | -9.84 |  | 0.104 |  | 
CC(=O)N[C@@H](Cc1c[nH]c2ccccc12)C(=O)O | 20.8 | 1.18 | 0.41 | 0.48 | 74.4 | 9.72 | 2 | 1.31 | 106% (inactive) | 70.5
CCC[C@@H]1C[C@@H](C(=O)NC(C(C)Cl)C2O[C@H](SC)[C@H](O)[C@@H](O)[C@H]2O)N(C)C1 (some centres not stated) | 0.38 | 1.1 | -7.48 | 1.11 | 60.6 | -13 | 2 | 1.42 |  | 
COc1ccc(CCC(=O)c2c(O)cc(O[C@@H]3O[C@H](CO)C(O)[C@H](O)C3O[C@@H]3O[C@@H](C)[C@H](O)[C@@H](O)[C@H]3O)cc2O)cc1O (some centres not stated) | 18.6 | 1.15 | -2.46 | 1.1 | 77.8 | -15.4 | 2 | 1.25 | 146% (inactive) | 70.8
NCCCCC(N)C(=O)NCC(=O)NC(Cc1cnc[nH]1)C(=O)NC(CCCCN)C(=O)O (configuration not stated) (H-KGHK-OH; configuration not given here) | -1.51 | 2.04 | 2.83 | 0.86 | 36 | 18.4 | 2 | 1.42 |  | 
CC1CC2C3CCC4=CC(=O)C=CC4(C)[C@@]3(F)C(O)CC2(C)[C@@]1(O)C(=O)CO (some centres not stated) | 7.1 | 1.26 | 8.02 | 1.12 | 59.3 | -14.9 | 2 | 1.3 |  | 
C1CCN2C[C@@H]3CC(CN4CCCC[C@@H]34)[C@H]2C1 | 16.2 | 1.32 | -2.17 | 1.45 | 72.7 | -9.72 | 2 | 1.48 |  | 
C[C@]12CCC3c4ccc(OC(=O)CCC(=O)O)cc4CCC3C1CCC2=O (some centres not stated) | 21.8 | 1.66 | 8.92 | 0.83 | 33.3 | -14.3 | 2 | 0.711 |  | 
O=C(Cc1cccs1)NC1C(=O)N2C(C(=O)[O-])=C(C[n+]3ccccc3)CSC12 (configuration not stated) | 35.1 | 1.38 | -1.43 | 1.22 | 59 | -13.7 | 2 | 1.45 | 179% (inactive) | 74.4
NCCCCC(N)C(=O)NC(Cc1c[nH]c2ccccc12)C(=O)NC(CCCCN)C(=O)O (stereo not drawn) (H-Lys-Trp-Lys-OH; configuration not given here) | 5.19 | 1.32 | 22.9 | 0.99 | 83.9 | 46.5 | 2 | 1.18 |  | 
CO/N=C(\C(=O)NC1C(=O)N2C(C(=O)O)=C(CSc3nc(=O)c(O)nn3C)CS[C@H]12)c1csc(N)n1 (some centres not stated) | 3.84 | 1.38 | -0.56 | 1.14 | 62.1 | 15.4 | 2 | 1.05 |  | 
CC(CNC(=O)c1ccccc1)C(=O)OCC(=O)[C@@]12OC(C)(C)O[C@@H]1CC1C3CCC4=CC(=O)C=C[C@]4(C)[C@@]3(F)[C@@H](O)C[C@@]12C (some centres not stated) | -1.62 | 1.01 | 13.9 | 0.92 | 100 | 4.01 | 2.5 | 1.21 |  | 
